Measurements reported in PubChem BioAssay.
Activity calls are given as the source filed them. Unless noted, how the calls were made is not given here.

How the values were obtained:
[1] = anti-His antibody binders, primary screen, artefact control for SMM control protein annotation, biochemical, small-molecule microarray, 635 nm fluorescence (AID 1128); settings: anti-His Alexa647 antibody binding, higher = more signal;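 further: score merges feature fluorescence with signal-to-noise for each printed compound spot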
[2] = test system: Human papillomavirus type 1a E7 protein (residues 1-88); test: HPV1a E7 small-molecule binders, primary screen, biochemical, small-molecule microarray, residues 1-88, 635 nm (AID 1129); settings: small-molecule microarray binding, fluorescence 635 nm; higher = more signal
[3] = target: Focal adhesion kinase 1 (Homo sapiens) (UniProt Q05397); test: small-molecule microarray binders of FAK, primary screen, biochemical, 635/667 nm fluorescence, BSA, DTT (AID 1130); settings: PTK2 binding, 635 nm fluorescence, higher = more signal;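 further: composite of spot emission at 667 nm and signal to noise over triplicate slides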
[4] = test system: Fibrinogen (Alexa647-labelled); test: fibrinogen binders on compound microarrays, profiling panel, artefact control for SMM control-protein annotation, biochemical, small-molecule microarray, 635/667 nm fluorescence (AID 1131); settings: fibrinogen-A647 binding fluorescence, higher = more signal;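 further: z-score merges 667 nm fluorescence with per-spot signal-to-noise over triplicate slides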
[5] = target: Follistatin (Homo sapiens) (UniProt P19883); test: follistatin binders on small-molecule microarrays, primary screen, biochemical, small-molecule microarray, 635/667 nm fluorescence (AID 1132); settings: FST binding, 635 nm fluorescence, higher = more signal
[6] = target: Fibroblast growth factor 2 (Homo sapiens) (UniProt P09038); test: FGF2 binders on small-molecule microarrays, primary screen, biochemical, small-molecule microarray, 635/667 nm fluorescence (AID 1133); settings: small-molecule microarray binding, FGF2, fluorescence 635/667; higher = more signal
[7] = mitochondrial membrane potential change in A549 cells, profiling panel, cell-based, JC-1 fluorescence, basal, 24 h, 100 nL (AID 1138); settings: higher = more signal;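 further: A549 lung adenocarcinoma cells under basal conditions with no added stimulus; test concentration not given here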
Lefty1 = Lefty1 binders on small-molecule microarrays, primary screen, biochemical, small-molecule microarray, 635/667 nm fluorescence (AID 1139); settings: small-molecule microarray binding, fluorescence 635/667; higher = more signal
[8] = test system: wheat germ agglutinin (Triticum aestivum), Alexa647-labelled; test: wheat germ agglutinin binders on compound microarrays, profiling panel, artefact control for SMM control-protein annotation, biochemical, small-molecule microarray, 635/667 nm fluorescence (AID 1140); settings: WGA-A647 binding, 635 nm fluorescence, higher = more signal;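 further: score merges 667 nm feature emission with signal to noise over triplicate slides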
[9] = target: Luciferin 4-monooxygenase (Photinus pyralis) (UniProt P08659); test: firefly luciferase enzyme inhibitors, primary screen, biochemical, luminescence, purified enzyme, 2006 set (AID 1141); settings: SteadyGlo luminescence, 30 min, higher = more signal, called active from +8 up or from −8 down;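 further: cell-free assay with purified firefly luciferase at 100 ng per well in PBS; test concentration not given here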
[10] = test system: Wnt5a (protein binding on small-molecule microarray); test: Wnt5a binders on small-molecule microarray, primary screen, biophysical, 635/667 nm fluorescence (AID 1142); settings: 635 nm fluorescence, higher = more signal;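 further: fluorescence read at 667 nm with signal to noise per printed feature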
[11] = cell viability in Huh7 cells, primary screen, cytotoxicity control for HCV replication inhibitor project, CellTiter-Glo luminescence, basal, 48 h (AID 1143); settings: Huh7 HCV replicon, higher = more signal, called active from +8 up or from −8 down;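 further: Huh7 hepatoma cells carrying a hepatitis C replication reporter with no stimulus; test concentration not given here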
[12] = P. aeruginosa biofilm formation inhibitors, primary screen, PAO1 strain, BacTiter-Glo luminescence, LB-PBS (AID 1144); settings: 12 h, higher = more signal
[13] = CREB reporter modulators without forskolin, primary screen, cell-based, PC12, CRE-LacZ reporter, unstimulated (AID 1145); settings: no forskolin, luminescence, 4.5 h, higher = more signal, called active from +8 up or from −8 down
[14] = CREB reporter modulators under forskolin, primary screen, cell-based, PC12, CRE-LacZ reporter, forskolin-stimulated (AID 1146); settings: luminescence, 4.5 h, higher = more signal, called active from +8 up or from −8 down;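 further: PC12 cells with 6xCRE LacZ reporter stimulated by forskolin 10 µM; beta-galactosidase reporter signal reflecting CREB driven transcription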
[15] = target: Streptavidin (Streptomyces avidinii) (UniProt P22629); test: streptavidin binders on small-molecule microarray, primary screen, artefact control for SMM compound annotation, biophysical, 635/667 nm fluorescence (AID 1147); settings: streptavidin binding, higher = more signal;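 further: signal reflects streptavidin binding to arrayed compounds as a control protein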
[16] = small-molecule binders of probe aInhba, primary screen, biochemical, small-molecule microarray, 635/667 nm fluorescence (AID 1148); settings: higher = more signal;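 further: score merges 667nm spot fluorescence with signal-to-noise for antibody binding to printed compounds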
Torsin-1A (Homo sapiens) [17] = target: Torsin-1A (Homo sapiens) (UniProt O14656); test: torsin A binders from cell lysate, primary screen, small-molecule microarray, wild-type, 635/667 nm (AID 1149); settings: COS7 hTOR1A-WT lysate, 635 nm fluorescence, higher = more signal
Torsin-1A (Homo sapiens) [18] = target: Torsin-1A (Homo sapiens) (UniProt O14656); test: small-molecule binders of mutant TOR1A in lysate, primary screen, cell lysate, small-molecule microarray, COS7 lysate, 635/667 nm fluorescence (AID 1150); settings: COS7 hTOR1A mutant lysate, 635 nm fluorescence, higher = more signal;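 further: score pools 667 nm emission and signal to noise measuring lysate protein binding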
[19] = test system: Sonic hedgehog protein (Shh); test: small-molecule binders of Shh protein, primary screen, biochemical, small-molecule microarray, 635/667 nm fluorescence (AID 1151); settings: small-molecule microarray binding, 635 nm fluorescence; higher = more signal;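 further: Shh protein binding to compounds spotted on small-molecule microarray slides; score combines spot fluorescence intensity with signal-to-noise across triplicate slides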

Luciferin 4-monooxygenase (Photinus pyralis), sequence (P08659 whole entry, looked up): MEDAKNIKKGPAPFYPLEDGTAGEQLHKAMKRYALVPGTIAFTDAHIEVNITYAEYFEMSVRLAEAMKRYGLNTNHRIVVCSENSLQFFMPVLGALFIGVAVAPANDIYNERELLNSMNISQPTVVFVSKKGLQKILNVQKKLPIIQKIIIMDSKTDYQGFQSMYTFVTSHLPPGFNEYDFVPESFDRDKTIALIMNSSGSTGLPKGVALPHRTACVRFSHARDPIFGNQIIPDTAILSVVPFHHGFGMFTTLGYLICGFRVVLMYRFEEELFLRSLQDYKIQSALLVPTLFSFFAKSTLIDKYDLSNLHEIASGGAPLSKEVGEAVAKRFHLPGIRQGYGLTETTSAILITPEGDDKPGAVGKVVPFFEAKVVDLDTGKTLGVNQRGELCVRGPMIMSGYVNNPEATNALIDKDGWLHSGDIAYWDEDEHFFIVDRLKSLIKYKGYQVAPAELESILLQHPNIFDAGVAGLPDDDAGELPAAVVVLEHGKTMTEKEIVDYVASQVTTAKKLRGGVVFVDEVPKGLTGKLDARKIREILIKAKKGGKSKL
Fibroblast growth factor 2 (Homo sapiens), sequence (P09038 whole entry, looked up): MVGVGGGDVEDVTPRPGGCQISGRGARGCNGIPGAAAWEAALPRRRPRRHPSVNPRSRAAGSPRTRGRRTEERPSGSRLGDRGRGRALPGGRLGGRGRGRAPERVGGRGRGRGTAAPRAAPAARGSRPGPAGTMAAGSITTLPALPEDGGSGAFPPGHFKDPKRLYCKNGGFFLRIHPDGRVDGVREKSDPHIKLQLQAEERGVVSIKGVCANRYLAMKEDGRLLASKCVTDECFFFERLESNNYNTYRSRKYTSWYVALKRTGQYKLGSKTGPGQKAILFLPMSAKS
Focal adhesion kinase 1 (Homo sapiens), sequence (Q05397 whole entry, looked up): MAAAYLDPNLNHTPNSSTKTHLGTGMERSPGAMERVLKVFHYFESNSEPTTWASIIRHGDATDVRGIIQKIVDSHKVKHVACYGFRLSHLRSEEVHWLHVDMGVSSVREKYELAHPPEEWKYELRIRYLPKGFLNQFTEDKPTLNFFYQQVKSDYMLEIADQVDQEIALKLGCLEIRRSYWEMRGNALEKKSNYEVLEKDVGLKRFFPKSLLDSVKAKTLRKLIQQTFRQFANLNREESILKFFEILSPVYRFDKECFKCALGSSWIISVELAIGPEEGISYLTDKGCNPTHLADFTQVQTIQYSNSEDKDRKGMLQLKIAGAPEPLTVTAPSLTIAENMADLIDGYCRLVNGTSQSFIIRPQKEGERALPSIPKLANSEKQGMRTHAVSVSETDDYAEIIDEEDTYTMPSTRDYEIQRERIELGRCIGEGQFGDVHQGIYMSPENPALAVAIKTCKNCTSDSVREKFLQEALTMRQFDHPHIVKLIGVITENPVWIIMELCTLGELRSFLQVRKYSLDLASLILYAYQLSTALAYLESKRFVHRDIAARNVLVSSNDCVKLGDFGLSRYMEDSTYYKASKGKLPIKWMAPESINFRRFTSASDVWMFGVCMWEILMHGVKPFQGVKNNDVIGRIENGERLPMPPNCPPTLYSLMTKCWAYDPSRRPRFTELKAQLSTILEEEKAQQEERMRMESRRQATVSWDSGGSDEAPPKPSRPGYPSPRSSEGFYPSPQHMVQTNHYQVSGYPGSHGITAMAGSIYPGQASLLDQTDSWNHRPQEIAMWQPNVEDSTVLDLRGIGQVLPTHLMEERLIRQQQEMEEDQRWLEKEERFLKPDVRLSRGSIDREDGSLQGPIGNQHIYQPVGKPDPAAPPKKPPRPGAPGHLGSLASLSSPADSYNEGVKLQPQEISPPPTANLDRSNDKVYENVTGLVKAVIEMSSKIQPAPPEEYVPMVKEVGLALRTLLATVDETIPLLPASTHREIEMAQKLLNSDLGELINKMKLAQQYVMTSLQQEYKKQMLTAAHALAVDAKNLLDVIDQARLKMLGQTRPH
Torsin-1A (Homo sapiens), sequence (O14656 whole entry, looked up): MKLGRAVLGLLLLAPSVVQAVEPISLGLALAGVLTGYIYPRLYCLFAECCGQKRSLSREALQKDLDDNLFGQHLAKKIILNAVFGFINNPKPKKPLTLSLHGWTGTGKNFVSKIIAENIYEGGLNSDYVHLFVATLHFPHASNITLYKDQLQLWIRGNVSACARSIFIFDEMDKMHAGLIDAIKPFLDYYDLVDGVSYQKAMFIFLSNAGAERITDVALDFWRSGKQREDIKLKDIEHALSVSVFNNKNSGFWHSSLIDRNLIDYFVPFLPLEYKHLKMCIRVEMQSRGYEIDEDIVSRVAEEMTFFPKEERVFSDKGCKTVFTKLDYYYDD
Streptavidin (Streptomyces avidinii), sequence (P22629 whole entry, looked up): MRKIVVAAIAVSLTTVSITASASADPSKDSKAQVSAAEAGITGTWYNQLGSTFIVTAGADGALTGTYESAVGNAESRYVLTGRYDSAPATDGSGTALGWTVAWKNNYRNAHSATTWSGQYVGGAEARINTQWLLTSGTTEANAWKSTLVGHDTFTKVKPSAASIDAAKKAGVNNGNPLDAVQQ
Follistatin (Homo sapiens), sequence (P19883 whole entry, looked up): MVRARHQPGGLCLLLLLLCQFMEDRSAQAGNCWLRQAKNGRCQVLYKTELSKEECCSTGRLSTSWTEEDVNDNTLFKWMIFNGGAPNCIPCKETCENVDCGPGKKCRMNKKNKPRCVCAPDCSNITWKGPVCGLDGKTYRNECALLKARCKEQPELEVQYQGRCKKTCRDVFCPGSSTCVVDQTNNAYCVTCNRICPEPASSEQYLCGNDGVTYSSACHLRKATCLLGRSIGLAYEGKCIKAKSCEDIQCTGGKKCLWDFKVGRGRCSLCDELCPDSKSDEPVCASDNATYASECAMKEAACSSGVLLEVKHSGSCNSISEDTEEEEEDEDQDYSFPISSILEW

`CC[C@H](C)C(=O)O[C@H]1CC[C@]2(C)C3=C(CCC2C1(C)C)[C@]1(C)CC[C@H]([C@H](C)CCCC(C)C)[C@@]1(C)CC3` (stereo not given in full) gave a composite z-score [1] of 0.226, a composite z-score [2] of 0.666 and a composite z-score [3] of 0.122. The composite z-score [4] was 0.367, the composite z-score [5] was 0.538 and the composite z-score [6] was 0.35. For the same molecule, the z-score [7] was 1.15, the composite z-score (Lefty1) was 0.721 and the composite z-score [8] was 0.0438. The z-score [9] was -1.4 (inactive), the composite z-score [10] was 0.0143 and the z-score [11] was 0.15 (inactive). The z-score [12] was -0.0646 (inactive), the z-score [13] was 0.947 (inactive) and the z-score [14] was -1.24 (inactive). It also gave a composite z-score [15] of 0.984, a composite z-score [16] of -0.292 and a composite z-score (Torsin-1A (Homo sapiens) [17]) of 0.214. It also gave a composite z-score (Torsin-1A (Homo sapiens) [18]) of 0.339 and a composite z-score [19] of 0.613.

`COc1ccc([Si](C)(C)[C@H]2[C@H](CCO)O[C@@]3(C(=O)N(Cc4ccccc4)c4ccc(N(C=O)c5ccccc5)cc43)[C@@H]2C)cc1` showed a composite z-score [1] of 0.359, a composite z-score [2] of 0.644 and a composite z-score [3] of 0.274. The composite z-score [4] was 0.605, the composite z-score [5] was 0.919 and the composite z-score [6] was 0.25. It also gave a z-score [7] of 0.821, a composite z-score (Lefty1) of 1.01 and a composite z-score [8] of 0.153. For the same molecule, the z-score [9] was 0.457 (inactive), the composite z-score [10] was 0.078 and the z-score [11] was -6.74 (inactive). For the same molecule, the z-score [12] was -0.862 (inactive), the z-score [13] was 2.08 (inactive) and the z-score [14] was -0.993 (inactive). It also gave a composite z-score [15] of 0.593, a composite z-score [16] of 0.122 and a composite z-score (Torsin-1A (Homo sapiens) [17]) of -0.0549. For the same molecule, the composite z-score (Torsin-1A (Homo sapiens) [18]) was 0.865 and the composite z-score [19] was 1.52.

For `C=CC[C@]1(C(=O)OC)N=C(c2ccc(OCCCO)cc2)O[C@H]1c1ccccc1N=[N+]=[N-]`, the composite z-score [1] was 3.65, the composite z-score [2] was 1.21 and the composite z-score [3] was 1.01. It also gave a composite z-score [4] of 0.266, a composite z-score [5] of 1.43 and a composite z-score [6] of 1.78. It also gave a z-score [7] of -0.674, a composite z-score (Lefty1) of 1.12 and a composite z-score [8] of 0.291. The z-score [9] was -11 (active), the composite z-score [10] was 1.2 and the z-score [11] was -3.62 (inactive). For the same molecule, the z-score [12] was -1.04 (inactive), the z-score [13] was 0.171 (inactive) and the z-score [14] was -2.05 (inactive). The composite z-score [15] was 0.126, the composite z-score [16] was 0.707 and the composite z-score (Torsin-1A (Homo sapiens) [17]) was 0.662. For the same molecule, the composite z-score (Torsin-1A (Homo sapiens) [18]) was 1 and the composite z-score [19] was 1.68.

Molecule `CC(C)=CCN(C(=O)C#Cc1ccccc1)[C@H](CO)c1ccccc1` has a composite z-score [1] of 0.326, a composite z-score [2] of 0.419 and a composite z-score [3] of -0.0317. It also gave a composite z-score [4] of 0.237, a composite z-score [5] of 0.653 and a composite z-score [6] of 0.766. For the same molecule, the z-score [7] was -0.842, the composite z-score (Lefty1) was 0.743 and the composite z-score [8] was 0.146. The z-score [9] was 0.265 (inactive), the composite z-score [10] was -0.0314 and the z-score [11] was -8.76 (active). The z-score [12] was 1.15 (inactive), the z-score [13] was 14.3 (active) and the z-score [14] was -4.52 (inactive). The composite z-score [15] was -0.131, the composite z-score [16] was -0.15 and the composite z-score (Torsin-1A (Homo sapiens) [17]) was 0.423. It also gave a composite z-score (Torsin-1A (Homo sapiens) [18]) of -0.0045 and a composite z-score [19] of 0.708.

With `C=C(COC)/C(=C/C[C@H](OC(=O)c1ccncc1)c1ccc(OCCO)cc1)c1cc(C(=O)OC)ccc1OC` the composite z-score [1] was 1.14, the composite z-score [2] was 1.18 and the composite z-score [3] was 0.918. It also gave a composite z-score [4] of 0.763, a composite z-score [5] of 1.38 and a composite z-score [6] of 0.329. For the same molecule, the z-score [7] was -0.408, the composite z-score (Lefty1) was 1.58 and the composite z-score [8] was 0.622. For the same molecule, the z-score [9] was -0.265 (inactive), the composite z-score [10] was 0.457 and the z-score [11] was -3.86 (inactive). For the same molecule, the z-score [12] was -0.999 (inactive), the z-score [13] was 5.8 (inactive) and the z-score [14] was 0.946 (inactive). For the same molecule, the composite z-score [15] was 0.616, the composite z-score [16] was -0.0087 and the composite z-score (Torsin-1A (Homo sapiens) [17]) was 0.229. It also gave a composite z-score (Torsin-1A (Homo sapiens) [18]) of 0.132 and a composite z-score [19] of 1.94.
